Measurements: the supplement of paper PMC10646978
± gives the standard deviation.

Key:
Settings in all cases: modulator concentration 10 µM
[1] = test system: RAW-Dual (murine macrophage reporter line); experiment: NF-kB reporter (SEAP) activity fold change vs agonist alone; higher = enhanced NF-kB activity
Method in brief: (§1)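 RAW-Dual murine macrophage reporter cells were seeded at 50 000 per well in 384-well plates and pre-incubated 1 hour at 37 °C with compound pin-transferred to 10 μM final. After 1 hour, a PRR agonist was added and cells incubated overnight. Supernatant NF-κB (SEAP, QUANTI-Blue, 620 nm absorbance) and IRF (Lucia luciferase, QUANTI-Luc, luminescence) signals were divided by the mean agonist-only control on the same plate to give fold change. Two replicate plates were averaged, with errors by propagation.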

[2] = test system: RAW-Dual (murine macrophage reporter line); experiment: IRF reporter (Lucia luciferase) activity fold change vs agonist alone; higher = enhanced IRF activity
Method in brief: as §1

[3] = test system: RAW-Dual (murine macrophage reporter line); experiment: viability score (confluency relative to resting cells, overnight) (fraction); higher = more viable, active = viable (0.7 or more)
Method in brief: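 Two confluency masks, generated with IncuCyte software over all imaged wells, were applied to IncuCyte images of RAW-Dual macrophages. The cells, in 384-well plates, had been exposed overnight to 10 μM final compound. The viability score is confluency as a fraction of resting cells, and a compound met the cutoff only with both masks above 70% of resting cells.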

[4] = agonist: CpG ODN 1826 0.5 ug/mL

For `CN1CCC(=C2c3ccccc3C=Cc3ccccc32)CC1.Cl`, the NF-kB reporter [1, 4] was 0.727 ± 0.13, the NF-kB reporter ([1]; agonist: LPS 0.1 ug/mL) was 0.808 ± 0.067 and the NF-kB reporter ([1]; agonist: MPLA […]) was 0.904 ± 0.048. For the same compound, the IRF reporter ([2]; agonist: 3'3'-cGAMP 10 ug/mL) was 0.794 ± 0.049, the IRF reporter ([2]; agonist: LPS 0.1 ug/mL) was 1 ± 0.19 and the IRF reporter ([2]; agonist: MPLA […]) was 0.974 ± 0.2. The viability score [3] was 0.651 (inactive).

Compound `O=C(Nc1ccc(-c2cn3ccsc3n2)cc1)NC1CCCCC1` has an NF-kB reporter [1, 4] of 2.23 ± 0.14, an NF-kB reporter ([1]; agonist: LPS 0.1 ug/mL) of 1.16 ± 0.12 and an NF-kB reporter ([1]; agonist: MPLA […]) of 1.59 ± 0.11. For the same compound, the IRF reporter ([2]; agonist: 3'3'-cGAMP 10 ug/mL) was 0.5 ± 0.032, the IRF reporter ([2]; agonist: LPS 0.1 ug/mL) was 0.923 ± 0.086 and the IRF reporter ([2]; agonist: MPLA […]) was 1.22 ± 0.18. The viability score [3] was 0.826 (active).

For `Cl.Cl.Fc1ccc(C(c2ccc(F)cc2)N2CCN(C/C=C/c3ccccc3)CC2)cc1`, the NF-kB reporter [1, 4] was 1.06 ± 0.087, the NF-kB reporter ([1]; agonist: LPS 0.1 ug/mL) was 0.97 ± 0.1 and the NF-kB reporter ([1]; agonist: MPLA […]) was 1.42 ± 0.3. It also gave an IRF reporter ([2]; agonist: 3'3'-cGAMP 10 ug/mL) of 1.06 ± 0.068, an IRF reporter ([2]; agonist: LPS 0.1 ug/mL) of 1.11 ± 0.082 and an IRF reporter ([2]; agonist: MPLA […]) of 1.26 ± 0.14. The viability score [3] was 0.999 (active).

`CS(=O)(=O)N(CC(=O)NCCSCc1cccc(Cl)c1)c1ccc(Cl)cc1` showed an NF-kB reporter [1, 4] of 0.893 ± 0.093, an NF-kB reporter ([1]; agonist: LPS 0.1 ug/mL) of 0.962 ± 0.079 and an NF-kB reporter ([1]; agonist: MPLA […]) of 0.964 ± 0.044. For the same compound, the IRF reporter ([2]; agonist: 3'3'-cGAMP 10 ug/mL) was 0.904 ± 0.13, the IRF reporter ([2]; agonist: LPS 0.1 ug/mL) was 1.07 ± 0.062 and the IRF reporter ([2]; agonist: MPLA […]) was 0.902 ± 0.081. The viability score [3] was 1 (active).

`Brc1ccc2ncnc(NCc3cccnc3)c2c1` was tested, and the NF-kB reporter [1, 4] was 1.22 ± 0.069, the NF-kB reporter ([1]; agonist: LPS 0.1 ug/mL) was 1.31 ± 0.11 and the NF-kB reporter ([1]; agonist: MPLA […]) was 1.02 ± 0.04. For the same compound, the IRF reporter ([2]; agonist: 3'3'-cGAMP 10 ug/mL) was 0.329 ± 0.014, the IRF reporter ([2]; agonist: LPS 0.1 ug/mL) was 0.498 ± 0.047 and the IRF reporter ([2]; agonist: MPLA […]) was 0.641 ± 0.11. The viability score [3] was 1 (active).

In the case of `CCN(CC)CCNC(=O)c1c(C)[nH]c(/C=C2\C(=O)Nc3ccc(F)cc32)c1C.O=C(O)C[C@H](O)C(=O)O`, the NF-kB reporter [1, 4] is reported as 0.186 ± 0.011, the NF-kB reporter ([1]; agonist: LPS 0.1 ug/mL) is reported as 0.791 ± 0.11 and the NF-kB reporter ([1]; agonist: MPLA […]) is reported as 0.636 ± 0.061. For the same compound, the IRF reporter ([2]; agonist: 3'3'-cGAMP 10 ug/mL) was 0.0261 ± 0.0039, the IRF reporter ([2]; agonist: LPS 0.1 ug/mL) was 0.048 ± 0.0053 and the IRF reporter ([2]; agonist: MPLA […]) was 0.0544 ± 0.016. The viability score [3] was 0.117 (inactive).

`CCCOc1ccc(C=CC(=O)Nc2ccc(S(=O)(=O)Nc3ncccn3)cc2)cc1OC` was tested, and the NF-kB reporter [1, 4] was 0.938 ± 0.077, the NF-kB reporter ([1]; agonist: LPS 0.1 ug/mL) was 1.03 ± 0.06 and the NF-kB reporter ([1]; agonist: MPLA […]) was 0.963 ± 0.092. It also gave an IRF reporter ([2]; agonist: 3'3'-cGAMP 10 ug/mL) of 0.982 ± 0.035, an IRF reporter ([2]; agonist: LPS 0.1 ug/mL) of 1.27 ± 0.18 and an IRF reporter ([2]; agonist: MPLA […]) of 1.11 ± 0.23. The viability score [3] was 1.01 (active).

`O=C(Nc1ccccc1)NC1CCS(=O)(=O)C1` (stereo unspecified) gave an NF-kB reporter [1, 4] of 1.02 ± 0.096, an NF-kB reporter ([1]; agonist: LPS 0.1 ug/mL) of 1.09 ± 0.1 and an NF-kB reporter ([1]; agonist: MPLA […]) of 0.998 ± 0.042. The IRF reporter ([2]; agonist: 3'3'-cGAMP 10 ug/mL) was 0.97 ± 0.054, the IRF reporter ([2]; agonist: LPS 0.1 ug/mL) was 0.889 ± 0.16 and the IRF reporter ([2]; agonist: MPLA […]) was 0.88 ± 0.18. For the same compound, the viability score [3] was 0.995 (active).

`C=C1CCC(NS(=O)(=O)c2ccc(-c3coc(C)n3)cc2)CC1` gave an NF-kB reporter [1, 4] of 1.04 ± 0.056, an NF-kB reporter ([1]; agonist: LPS 0.1 ug/mL) of 1.15 ± 0.091 and an NF-kB reporter ([1]; agonist: MPLA […]) of 1.14 ± 0.062. It also gave an IRF reporter ([2]; agonist: 3'3'-cGAMP 10 ug/mL) of 1.22 ± 0.062, an IRF reporter ([2]; agonist: LPS 0.1 ug/mL) of 1.14 ± 0.11 and an IRF reporter ([2]; agonist: MPLA […]) of 1.2 ± 0.17. The viability score [3] was 0.834 (active).

Work on `Nc1nnc(C(=O)O)[nH]1` yielded an NF-kB reporter [1, 4] of 1.04 ± 0.083, an NF-kB reporter ([1]; agonist: LPS 0.1 ug/mL) of 1.14 ± 0.08 and an NF-kB reporter ([1]; agonist: MPLA […]) of 1.03 ± 0.043. It also gave an IRF reporter ([2]; agonist: 3'3'-cGAMP 10 ug/mL) of 1.06 ± 0.2, an IRF reporter ([2]; agonist: LPS 0.1 ug/mL) of 1.03 ± 0.1 and an IRF reporter ([2]; agonist: MPLA […]) of 1.23 ± 0.19. The viability score [3] was 1 (active).

`O=C(Nc1cccc(Cl)c1Cl)c1cc2nc(-c3ccco3)cc(C(F)(F)F)n2n1` showed an NF-kB reporter [1, 4] of 0.9 ± 0.054, an NF-kB reporter ([1]; agonist: LPS 0.1 ug/mL) of 1.01 ± 0.08 and an NF-kB reporter ([1]; agonist: MPLA […]) of 0.918 ± 0.055. For the same compound, the IRF reporter ([2]; agonist: 3'3'-cGAMP 10 ug/mL) was 0.864 ± 0.029, the IRF reporter ([2]; agonist: LPS 0.1 ug/mL) was 1.25 ± 0.082 and the IRF reporter ([2]; agonist: MPLA […]) was 1.21 ± 0.16. The viability score [3] was 1 (active).

In the case of `CCOc1ccccc1O[C@H](c1ccccc1)[C@H]1CNCCO1.CS(=O)(=O)O`, the NF-kB reporter [1, 4] is reported as 0.873 ± 0.095, the NF-kB reporter ([1]; agonist: LPS 0.1 ug/mL) is reported as 0.979 ± 0.061 and the NF-kB reporter ([1]; agonist: MPLA […]) is reported as 1.03 ± 0.055. The IRF reporter ([2]; agonist: 3'3'-cGAMP 10 ug/mL) was 0.82 ± 0.045, the IRF reporter ([2]; agonist: LPS 0.1 ug/mL) was 0.905 ± 0.15 and the IRF reporter ([2]; agonist: MPLA […]) was 0.897 ± 0.074. For the same compound, the viability score [3] was 0.99 (active).

`O=C1C(N2CCC(O)C2)CCN1CC(F)(F)F` (stereo unspecified) was tested, and the NF-kB reporter [1, 4] was 0.992 ± 0.12, the NF-kB reporter ([1]; agonist: LPS 0.1 ug/mL) was 1.04 ± 0.1 and the NF-kB reporter ([1]; agonist: MPLA […]) was 0.876 ± 0.086. It also gave an IRF reporter ([2]; agonist: 3'3'-cGAMP 10 ug/mL) of 1.03 ± 0.053, an IRF reporter ([2]; agonist: LPS 0.1 ug/mL) of 1.22 ± 0.079 and an IRF reporter ([2]; agonist: MPLA […]) of 1.24 ± 0.15. The viability score [3] was 1.01 (active).
